PubChem BioAssay (Tox21)
The source made the active and inactive calls. Entries that show only a call come without a potency. The call rests on the fitted dose curve.

biological target: Muscarinic acetylcholine receptor M1 (Homo sapiens) (UniProt P11229); assay: Cholinergic receptor muscarinic 1 (CHRM1) small molecule agonists, cell-based qHTS assay (AID 1963589); settings: CHRM1-CHO cells, agonist mode, calcium flux fluorescence; series mostly up to 76.8 µM; further: nearly all actives have a fitted effect of over 35% in size
Description: National Center for Advancing Translational Sciences [NCATS]
Division of Preclinical Innovation [DPI]
U.S. Environmental Protection Agency [EPA]
National Institutes of Environmental Health Sciences [NIEHS]
National Toxicology Program [NTP]
U.S. Food and Drug Administration [FDA]
The CHRM1 is a muscarinic receptor. This receptor plays a crucial role in learning and memory processes and has long been identified as a promising therapeutic target for the improvement of cognitive decline in Alzheimer's disease (AD). The CHRM1-CHO cell line stably expressing human muscarinic acetylcholine receptor M1 (CHRM1) can be used for screening agonists and antagonists of interactions between CHRM1 and its ligands. The CHRM1-CHO Calcium Flux Assay is a homogeneous fluorescence-based assay for detecting the intracellular calcium level using FDSS kinetic plate reader system.
CHRM1-CHO cells were dispensed at 1000 cells/3uL/well in 1536-well black-clear bottom plates using a Multidrop Dispenser. After the assay plates were incubated at a 37 C/5% CO2 incubator for 18 h, 3 uL of Dye Loading Buffer was transferred to the assay plate by a Flying Reagent Dispenser. The assay plates were incubated at 37 C for 1h. For agonist mode, 23 nL of compounds dissolved in DMSO, positive controls or DMSO only was transferred to the assay plate by a pin tool. […] Each test compound was measured at 15 concentrations in three independent runs.

Chain of Muscarinic acetylcholine receptor M1 (Homo sapiens) (P11229 whole entry, looked up): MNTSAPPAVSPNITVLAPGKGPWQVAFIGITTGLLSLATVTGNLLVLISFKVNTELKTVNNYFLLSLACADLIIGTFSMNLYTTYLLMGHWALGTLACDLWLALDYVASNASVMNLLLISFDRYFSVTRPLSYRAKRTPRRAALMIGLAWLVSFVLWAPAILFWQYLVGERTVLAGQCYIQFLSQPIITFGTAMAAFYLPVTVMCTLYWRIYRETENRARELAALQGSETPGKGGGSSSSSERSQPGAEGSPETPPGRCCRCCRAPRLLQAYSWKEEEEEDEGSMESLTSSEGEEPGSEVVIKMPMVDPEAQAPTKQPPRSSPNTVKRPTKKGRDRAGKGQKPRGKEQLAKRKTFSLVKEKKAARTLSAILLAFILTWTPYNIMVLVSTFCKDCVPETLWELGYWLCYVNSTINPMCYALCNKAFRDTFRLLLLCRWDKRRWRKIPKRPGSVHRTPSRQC

**Q.** Which Potency does the source give for `CCCCCN(CCCOC)C(=O)C(CCC(=O)O)NC(=O)c1ccc(Cl)c(Cl)c1` (stereo not given) here?
**A.** The Potency was “inactive”.

**Q.** `Cc1ccc(Cl)c(OCC(O)CNC(C)(C)C)c1` (stereo not given) was tested. Which Potency did it give?
**A.** The Potency was “inactive”.

**Q.** Which Potency does the source give for `O=C(N[C@@H](Cc1ccccc1)[C@@H](O)C(=O)N1C[C@@H](O)[C@@H](O)C1)c1cc2cc(Cl)ccc2[nH]1` here?
**A.** Its Potency is “inactive”.

**Q.** `O=[N+]([O-])c1ccc(CO)cc1` was tested. Which Potency did it give?
**A.** Its Potency is “inactive”.

**Q.** How did the Potency turn out when `CCc1cccc(C)c1N(C(=O)CS(=O)(=O)O)C(C)COC` (stereo not given) was run?
**A.** The Potency was “inactive”.

**Q.** Which Potency does the source give for `CC(C)NCCCC1(C(N)=O)c2ccccc2-c2ccccc21` here?
**A.** Its Potency is “inactive”.

**Q.** With `C=CCSCC1Nc2cc(Cl)c(S(N)(=O)=O)cc2S(=O)(=O)N1` (stereo not given) as the compound, how does the Potency read?
**A.** Its Potency is “inactive”.

**Q.** How did the Potency turn out when `OCCCO` was run?
**A.** Its Potency is “inactive”.

**Q.** For `Cc1nc2ccccc2n1Cc1ccc(Cl)cc1`, which Potency is on record?
**A.** Its Potency is “inactive”.

**Q.** For `N#CSc1ccc(N)c([N+](=O)[O-])c1`, which Potency is on record?
**A.** Its Potency is “inactive”.

**Q.** With `COc1cc(-c2ccc(N=C=O)c(OC)c2)ccc1N=C=O` as the compound, how does the Potency read?
**A.** Its Potency is “inactive”.

**Q.** `OCCNCc1ccccc1` was tested. Which Potency did it give?
**A.** The Potency was “inactive”.

**Q.** How did the Potency turn out when `CC12CCCC=C1C(=O)OC2=O` (stereo not given) was run?
**A.** The Potency was “inactive”.

**Q.** Which Potency does the source give for `O=C(NS(=O)(=O)/C=C/c1ccccc1)c1ccc(F)cc1Cl` here?
**A.** The Potency was “inactive”.

**Q.** With `CN(C)CCN1CCOCC1` as the compound, how does the Potency read?
**A.** Its Potency is “inactive”.

**Q.** `C[C@H](CN1CCCC1)C(=O)c1ccc(C(F)(F)F)cc1` was tested. Which Potency did it give?
**A.** The Potency was “inactive”.

**Q.** With `CCCCCCCCCCCCN1CCOCC1` as the compound, how does the Potency read?
**A.** The Potency was “inactive”.

**Q.** For `CCC1NC(=O)c2cc(S(N)(=O)=O)c(Cl)cc2N1` (stereo not given), which Potency is on record?
**A.** The Potency was “inactive”.

**Q.** Which Potency does the source give for `CN=C(NC#N)Nc1ccc(C2=NNC(=O)CC2C)cc1` (stereo not given) here?
**A.** Its Potency is “inactive”.

**Q.** How did the Potency turn out when `O=C(CCCCCCCCC#CI)Oc1ccccc1` was run?
**A.** The Potency was “inactive”.

**Q.** With `O=C(C(Cl)Cl)N1CCOC12CCCCC2` as the compound, how does the Potency read?
**A.** The Potency was “inactive”.

**Q.** Which Potency does the source give for `O=CNNC=O` here?
**A.** Its Potency is “inactive”.

**Q.** For `Cc1cc(Br)ccc1NC(=O)CCl`, which Potency is on record?
**A.** The Potency was “inactive”.

**Q.** For `CC(C)CCCCCCOC(=O)c1ccc(C(=O)OCCCCCCC(C)C)c(C(=O)OCCCCCCC(C)C)c1`, which Potency is on record?
**A.** The Potency was “inactive”.

**Q.** Which Potency does the source give for `CCC(CC)(CC(=O)Nc1cccc(/C=C/c2nc(C3CCC3)cs2)c1)C(=O)O` here?
**A.** The Potency was “inactive”.

**Q.** With `CCCCCCCCCCC(=O)O` as the compound, how does the Potency read?
**A.** The Potency was “inactive”.

**Q.** Which Potency does the source give for `NCCOCCOCCN` here?
**A.** The Potency was “inactive”.

**Q.** How did the Potency turn out when `CC(=O)Nc1cc(S(=O)(=O)O)cc2cc(S(=O)(=O)O)c(N=Nc3ccccc3)c(O)c12` was run?
**A.** Its Potency is “inactive”.

**Q.** How did the Potency turn out when `CCCCNS(=O)(=O)c1ccc(C)cc1` was run?
**A.** The Potency was “inactive”.

**Q.** Which Potency does the source give for `CCCCCC(=O)OCCc1ccccc1` here?
**A.** Its Potency is “inactive”.

**Q.** With `O=C(O)Cc1c(Cl)ccc(Cl)c1Cl` as the compound, how does the Potency read?
**A.** Its Potency is “inactive”.

**Q.** How did the Potency turn out when `CC1=CCC2C(C1)C2(C)C` (stereo not given) was run?
**A.** The Potency was “inactive”.

**Q.** `Cc1cccc(C)c1NC(=O)c1ccccc1C(=O)O` was tested. Which Potency did it give?
**A.** Its Potency is “inactive”.

**Q.** How did the Potency turn out when `O=C(CCN1CCC(c2ccccc2)C1)c1ccc2c(c1)OCCO2` (stereo not given) was run?
**A.** Its Potency is “inactive”.

**Q.** `Oc1cc(O)c(Cl)cc1Cl` was tested. Which Potency did it give?
**A.** Its Potency is “inactive”.

**Q.** How did the Potency turn out when `CC(C)C(=O)Nc1cccc(C(F)(F)F)c1` was run?
**A.** The Potency was “inactive”.

**Q.** Which Potency does the source give for `CC(C)=CCC[C@@](C)(O)[C@H]1CC=C(C)CC1` here?
**A.** The Potency was “inactive”.

**Q.** For `c1ccc(C(O[C@H]2CCCN(CCc3ccc4c(c3)OCO4)C2)c2ccccc2)cc1`, which Potency is on record?
**A.** Its Potency is “inactive”.

**Q.** How did the Potency turn out when `CCN(CC)CCOC(=O)C1(c2ccccc2)CCCC1` was run?
**A.** The Potency was “inactive”.

**Q.** How did the Potency turn out when `O=C1C(=O)c2ccccc2C(O)=C1C1CCC(c2ccc(Cl)cc2)CC1` (stereo not given) was run?
**A.** The Potency was “inactive”.
